This is an account of results in PubChem BioAssay.

Each structure is given as a SMILES string. Activity calls are given as the source filed them.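 How the source made its calls, unless noted: active means compound raises GLP1 secretion from the human gut endocrine cells, with no numeric limit stated; inactive means the rest.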

A short description of assay [1]: stimulators of nuclear beta-catenin in C2C12, primary screen, imaging, WNT3A-conditioned medium, mouse C2C12, NPC library (AID 1117326; in the data active means nuclear beta-catenin stimulation mostly above about 4.2%, no sharp cut-off; inactive means mostly below about 10%; further: reference of the scale not given here). The note with it: stronger effect = higher value.
Assay [2] can be described thus: stimulators of insulin release from INS-1E, primary screen, cell-based, 5 mM glucose, NPC library (AID 1117329;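 active means compound raises insulin release from rat beta cells at 5 mM glucose, no numeric limit stated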; further: reference of the scale not given here). The note with it: rat INS-1E insulin secretion, at 10 µM, stronger effect = higher value.
The nature of assay [3]: growth inhibition of GSK3B-pretreated HCT116 cells – cell-based, CellTiter-Glo, 0.2 to 20 µM (AID 1117336;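 active means compounds lowering colon cancer cell viability after pretreatment blocking the GSK3B kinase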). The note with it: HCT116 viability after GSK3B inhibitor, at 20 µM, stronger effect = higher value.
A short description of assay [4]: inhibition of endothelial tube formation, primary screen, imaging, VEGF stimulated, CD31 staining, tube area, NPC library (AID 1117340;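 active means compound that reduces growth-factor-driven endothelial tube area in a mixed cell culture, no cutoff stated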). The note with it: VEGF-stimulated ADSC/ECFC co-culture, at 10 µM, stronger effect = higher value.
Assay [5] is described as follows: glucagon-like peptide 1 release enhancers, primary assay, NCI-H716 cell line, NPC library (AID 1117341). Further: reference of the scale not given here. The conditions noted are these: NCI-H716 cells, at 10 µM, stronger effect = higher value.
Assay [6] can be described thus: HCT116 colon cancer cell growth inhibition, primary screen, CellTiter-Glo luminescence, NPC library (AID 1117342;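 active means compounds that lower survival of HCT116 colon cancer cells in the luminescence readout, no numeric limit stated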). The note with it: at 20 µM (top of the series).
A short description of assay [7]: CellTiter-Glo luminescent readout of SW480 viability loss, NPC library primary (AID 1117343;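 active means compounds that lower viability of the colon cancer cells in the luminescence readout, with no numeric limit stated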). The conditions noted are these: CellTiter-Glo luminescence; at 20 µM (top of the series). (In general: In ATP-based viability assays light output follows the ATP content of the culture.)
Assay [8] is described as follows: decreased DLD-1 cellular survival, CellTiter-Glo luminescent readout, NPC compound collection, primary HTS (AID 1117346;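 active means compounds that lower survival of DLD-1 colon cancer cells in the luminescence readout, no cutoff given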). The conditions noted are these: DLD-1 viability, CellTiter-Glo luminescence; at 20 µM (top of the series).

As to `FC1(F)C(F)(F)C(F)(F)C2(F)C(F)(F)C(F)(F)C(F)(F)C(F)(F)C2(F)C1(F)F` (stereo not given), the nuclear beta-catenin stimulation in assay [1] (at 10 µM) was -0.7% (inactive); in assay [1] (stimulation, at 2 µM), 0.3%. In addition, the insulin secretion stimulation in assay [2] is 1.3% (inactive). Moreover, the viability decrease in assay [3] is 17% (inactive). In assay [4], the tube area decrease was 10.2% (inactive). The GLP1 secretion stimulation in assay [5] was -0.8% (inactive). In assay [6], the inhibition of viability was -2.93% (inactive). The values for the viability decrease (inhibition) in assay [7] and in assay [8] were 21.7% (inactive) and -11.3% (inactive), respectively.
As for `CC(=O)N1CCN(c2ccc(O)cc2)CC1`, the nuclear beta-catenin stimulation was 1.7% (inactive) in assay [1] (at 10 µM) and -1.5% in assay [1] (stimulation, at 2 µM). Further, the insulin secretion stimulation in assay [2] is -0.1% (inactive). Also, in assay [3], the viability decrease is 73.5% (active). Besides, in assay [4], the tube area decrease is -25.3% (inactive). Also, the GLP1 secretion stimulation in assay [5] is 3.8% (inactive). Moreover, in assay [6], the inhibition of viability was 38.5% (inactive). Moreover, the results for the viability decrease (inhibition) in assay [7] and in assay [8] were 101% (active) and 34.4% (inactive), respectively.
Take `COc1ccccc1N1CCN(CC(O)COc2cc(OC)c(OC)c(OC)c2)CC1` (stereo not given): the nuclear beta-catenin stimulation in assay [1] (at 10 µM) is 0.2% (inactive); in assay [1] (stimulation, at 2 µM) it was 0.4%. The insulin secretion stimulation in assay [2] was 1.5% (inactive). The viability decrease in assay [3] is 16.1% (inactive). In assay [4], the tube area decrease was 56.8% (active). For the same compound, the GLP1 secretion stimulation in assay [5] is 4.5% (inactive). In addition, the inhibition of viability in assay [6] was 20.9% (inactive). For the same compound, the viability decrease (inhibition) in assay [7] is -2.1% (inactive); in assay [8], 8.5% (inactive).
`OC1(c2ccccc2)CCNCC1`: the nuclear beta-catenin stimulation in assay [1] (at 10 µM) is 0.2% (inactive); in assay [1] (stimulation, at 2 µM), 0.6%. Besides, the insulin secretion stimulation in assay [2] was -0.5% (inactive). In addition, the viability decrease in assay [3] was 6% (inactive). Also, in assay [4], the tube area decrease is -1% (inactive). The GLP1 secretion stimulation in assay [5] is 6.9% (inactive). Also, the inhibition of viability in assay [6] was 12.8% (inactive). Moreover, the viability decrease (inhibition) in assay [7] is 5.3% (inactive); in assay [8], 11.1% (inactive).
In the case of `CCCCOCCOC(=O)c1cccnc1`, the nuclear beta-catenin stimulation was 1.3% (inactive) in assay [1] (at 10 µM) and -0.3% in assay [1] (stimulation, at 2 µM). For the same compound, in assay [2], the insulin secretion stimulation is 2.6% (inactive). The viability decrease in assay [3] was -29.5% (inactive). In addition, in assay [4], the tube area decrease was 1.8% (inactive). Besides, in assay [5], the GLP1 secretion stimulation was 2.3% (inactive). The inhibition of viability in assay [6] was -11.9% (inactive). Further, the viability decrease (inhibition) in assay [7] is 18.6% (inactive); in assay [8], -20.5% (inactive).
For the compound `Cc1c(C(C)C)c(=O)n(-c2ccccc2)n1C`, the nuclear beta-catenin stimulation in assay [1] (at 10 µM) is -0.3% (inactive); in assay [1] (stimulation, at 2 µM), -0.2%. The insulin secretion stimulation in assay [2] is -0.6% (inactive). For the same compound, the viability decrease in assay [3] is -2.5% (inactive). Moreover, in assay [4], the tube area decrease was -2.7% (inactive). In addition, in assay [5], the GLP1 secretion stimulation is 0.4% (inactive). In addition, in assay [6], the inhibition of viability was -15.5% (inactive). Also, the viability decrease (inhibition) in assay [7] was 36.6% (inactive); in assay [8] it was 8.15% (inactive).
For the compound `C[C@H]1C[C@H](O)c2ccsc2S1(=O)=O`, the nuclear beta-catenin stimulation is 0.6% (inactive) in assay [1] (at 10 µM) and 2.7% in assay [1] (stimulation, at 2 µM). Also, the insulin secretion stimulation in assay [2] was -0.8% (inactive). Besides, the viability decrease in assay [3] is -1.3% (inactive). Moreover, the tube area decrease in assay [4] was 1.2% (inactive). For the same compound, the GLP1 secretion stimulation in assay [5] is 1% (inactive). For the same compound, the inhibition of viability in assay [6] is 4.1% (active). Further, the results for the viability decrease (inhibition) in assay [7] and in assay [8] were -6.2% (inactive) and -4% (inactive), respectively.
`O=C(O)[C@@H]1CCCN1`: the nuclear beta-catenin stimulation is 0.9% (inactive) in assay [1] (at 10 µM) and 1.2% in assay [1] (stimulation, at 2 µM). The insulin secretion stimulation in assay [2] is 1.6% (inactive). The viability decrease in assay [3] is 2.9% (inactive). In assay [4], the tube area decrease was -4% (inactive). Besides, the GLP1 secretion stimulation in assay [5] was -1.7% (inactive). In addition, the inhibition of viability in assay [6] was 36.6% (inactive). The viability decrease (inhibition) in assay [7] is 42.8% (inactive); in assay [8], 57.9% (active).
For `CCCC(=O)O[C@]1(C(=O)COC(=O)CC)CC[C@H]2[C@@H]3CCC4=CC(=O)CC[C@]4(C)[C@H]3[C@@H](O)C[C@@]21C`, the nuclear beta-catenin stimulation in assay [1] (at 10 µM) is -0.4% (inactive); in assay [1] (stimulation, at 2 µM) it was -2.3%. For the same compound, the insulin secretion stimulation in assay [2] was 0.8% (inactive). Moreover, the viability decrease in assay [3] is -8.8% (inactive). In assay [4], the tube area decrease is -9% (inactive). In addition, the GLP1 secretion stimulation in assay [5] is 1.9% (inactive). Besides, in assay [6], the inhibition of viability is 6.6% (inactive). Moreover, the viability decrease (inhibition) in assay [7] was -5.5% (inactive); in assay [8], -2% (inactive).
For `Clc1ccc2c(c1)Nc1ccccc1S2`, the nuclear beta-catenin stimulation was 0.9% (inactive) in assay [1] (at 10 µM) and -2.3% in assay [1] (stimulation, at 2 µM). Moreover, the insulin secretion stimulation in assay [2] was 4.2% (inactive). Besides, the viability decrease in assay [3] was 55.6% (active). Besides, in assay [4], the tube area decrease is 26.5% (inactive). Further, in assay [5], the GLP1 secretion stimulation is -3.1% (inactive). The inhibition of viability in assay [6] is 32.4% (inactive). Also, the viability decrease (inhibition) in assay [7] was 31.8% (inactive); in assay [8] it was 17.5% (inactive).
As to `CCCCCCCCCCCCCC(=O)OC(C)C`, the nuclear beta-catenin stimulation is 1.2% (inactive) in assay [1] (at 10 µM) and -0.6% in assay [1] (stimulation, at 2 µM). Further, the insulin secretion stimulation in assay [2] is 0.9% (inactive). In addition, in assay [3], the viability decrease is -8.2% (inactive). For the same compound, the tube area decrease in assay [4] was -9.5% (inactive). Further, the GLP1 secretion stimulation in assay [5] was -0.1% (inactive). Also, in assay [6], the inhibition of viability was 8.25% (inactive). The viability decrease (inhibition) in assay [7] is 7.7% (inactive); in assay [8], 24.3% (inactive).
Take `CCCc1ncc(C(=O)O)s1`: the nuclear beta-catenin stimulation was -1.1% (inactive) in assay [1] (at 10 µM) and -1.2% in assay [1] (stimulation, at 2 µM). Further, in assay [2], the insulin secretion stimulation is 4.2% (inactive). Moreover, the viability decrease in assay [3] was -8.2% (inactive). Also, the tube area decrease in assay [4] is 9.7% (inactive). Moreover, the GLP1 secretion stimulation in assay [5] is -5.4% (inactive). Moreover, the inhibition of viability in assay [6] is 5.1% (inactive). Moreover, the viability decrease (inhibition) in assay [7] is 2.1% (inactive); in assay [8] it was -6.8% (inactive).
With `O=c1[nH]c(=O)n([C@H]2O[C@H](CO)[C@@H](O)[C@@H]2O)cc1/C=C\Br`, the nuclear beta-catenin stimulation in assay [1] (at 10 µM) is 0.8% (inactive); in assay [1] (stimulation, at 2 µM), -0.6%. Also, in assay [2], the insulin secretion stimulation was 3.5% (inactive). For the same compound, the viability decrease in assay [3] was -12.2% (inactive). In addition, the tube area decrease in assay [4] is -20.7% (inactive). The GLP1 secretion stimulation in assay [5] was 1.5% (inactive). Besides, the inhibition of viability in assay [6] was -27.5% (inactive). Moreover, the figures for the viability decrease (inhibition) in assay [7] and in assay [8] were -23.9% (inactive) and 2.6% (inactive), respectively.
On to `O=C(Nc1ccc(Cl)c(Cl)c1)C1CC1`, for which the nuclear beta-catenin stimulation was 0.1% (inactive) in assay [1] (at 10 µM) and 0.9% in assay [1] (stimulation, at 2 µM). Further, in assay [2], the insulin secretion stimulation was 2.2% (inactive). For the same compound, the viability decrease in assay [3] was 25.6% (inactive). Besides, the tube area decrease in assay [4] is 24.7% (inactive). In addition, the GLP1 secretion stimulation in assay [5] is -0.1% (inactive). The inhibition of viability in assay [6] was 43.4% (inactive). Also, the values for the viability decrease (inhibition) in assay [7] and in assay [8] were 25.2% (inactive) and 9.7% (inactive), respectively.
With `Cn1cc(C(=O)[C@@H]2CCc3nc[nH]c3C2)c2ccccc21`, the nuclear beta-catenin stimulation in assay [1] (at 10 µM) was 2.4% (inactive); in assay [1] (stimulation, at 2 µM), -0.1%. Further, the insulin secretion stimulation in assay [2] was 5.1% (inactive). Besides, in assay [3], the viability decrease is 2.2% (inactive). Also, the tube area decrease in assay [4] is 17.2% (inactive). In addition, in assay [5], the GLP1 secretion stimulation was 0.6% (inactive). In assay [6], the inhibition of viability is -2.5% (inactive). The viability decrease (inhibition) in assay [7] was 11.2% (inactive); in assay [8], -4.05% (inactive).
